# Compounds without any hit were thinned out: in the full panel of roughly 83,000, 20% have a hit.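 Compound tested at a single concentration for 48 hours in 96-well plates; a percent growth value below 10 was scored as active.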 A number with no mark means an inactive call. Activity calls are given as the source filed them.
# System: SF-539 CNS
# Test: NCI-60 one-dose screen, 48 h (100 = growth as untreated, 0 = no growth, -100 = all killed)
# Details: 10 µM unless noted
row,Compound,growth
1,COc1ccc2nc(-c3ccc(Cl)cc3)cc(-c3nnc(SCC(=O)Nc4ccc(/C(C)=N\O)cc4)o3)c2c1,68.4%
2,C/C(=C\c1cnc(C)s1)[C@@H]1C[C@@H]2O[C@@H]2CCC[C@H](C)[C@H](O)[C@@H](C)C(=O)C(C)(C)[C@@H](O)CC(=O)O1,7.63% (active)
3,O=C(/C(=C\c1c(-c2ccccc2)[nH]c2ccccc12)S(=O)(=O)c1ccccc1)c1ccccc1,75.4%
4,O=c1[nH]c(-c2cccc(F)c2)cc2cc(F)ccc12,-1.4% (active)
5,O=C1CS/C(=N/c2nnc(-c3ccc(O)cc3)s2)N1,102%
6,C[C@H](Oc1cc(-c2cnn(C3CCNCC3)c2)cnc1N)c1c(Cl)ccc(F)c1Cl,68.3%
7,COCCOCCOCc1n(Cc2ccc3ccccc3n2)c2ccccc2[n+]1Cc1ccc2ccccc2n1,26.7%
8,CCOC(=O)c1cnn(-c2nc(-c3ccc(F)cc3)c(C#N)c(N3CCOCC3)n2)c1N,97.2%
9,CC(=O)c1c(OCC#N)ccc2c(C)cc(=O)oc12,105%
10,CN(CCC#N)C(=O)Nc1ccccc1,105%
11,C#Cc1ccccc1NC(=O)c1sc2nc3c(cc2c1N)CCCCC3,101%
12,COCCOC(=O)COc1ccc(OC)cc1,104%
13,C#C[C@@]1(O)[C@@H](CO)O[C@@H](n2cnc3c(-c4ccccc4)ncnc32)[C@@H]1O,108%
14,COc1cc(NCC(=O)Nc2cc(Nc3ccc(C)cc3)ncn2)c(Cl)c(OC)c1Cl,95.5%
15,COc1ccc2oc(=O)cc(-c3c(C#N)c(N)n4nc(N)c(C#N)c4c3C#N)c2c1,98.2%
16,O=C1NC(SCc2ccc(F)cc2)=N/C1=C/c1cccc(OCc2ccc(Cl)cc2)c1,14.1%
17,COc1ccc(Nc2nc(SCC(C)C)nc(-c3ccc(F)cc3)c2C#N)cc1,66.1%
18,COC(=O)/C=C1\SC(=Nc2ccc(F)cc2)N(CCc2c[nH]c3ccccc23)C1=O,109%
19,Nc1c(C(=O)Nc2ccccc2)sc2nc3c(cc12)CN(C(=O)OCc1ccccc1)CC3,44.9%

row,Compound,growth
1,COc1ccc(C2=NN(c3ccc(S(N)(=O)=O)cc3)C(c3ccc(Cl)cc3)C2)c(O)c1 (centres undefined),89.9%
2,COc1ccc(C(C)c2cc(OC)c(OC)c(OC)c2)cc1 (centres undefined),-7.56% (active)
3,COc1ccc(-n2nc(C(=O)NCC(=O)O)nc2-c2ccccc2)cc1,97.2%
4,CCOC(=O)C1=C(C)n2nc(CC#N)c(C#N)c2NC1c1ccc(Cl)cc1 (centres undefined),96.8%
5,Nc1c(C(=O)Nc2ccccn2)sc2nc3c(cc12)CCCC3,39.3%
6,CCN1CCC[C@H]1c1cc(O)c2c(c1OC)C[C@H]1C[C@H]3[C@H](N)C(=O)C(C(N)=O)=C(O)[C@@]3(O)C(=O)C1=C2O,-21% (active)
7,Cc1cc(O)cc(O)c1N=NC1=NCCS1,100%
8,COC(=O)c1cncc(C(=O)Nc2ccc(-n3cnc4ccccc43)cc2)c1,95.9%
9,CNc1cccc2c1C(=O)c1cccc(N)c1C2=O,85.7%
10,O=S(=O)(Nc1nccs1)c1ccc(Nc2nc(-c3ccncc3)cs2)cc1,88.2%
11,CN1C(=O)c2cc(Cl)nc3c(NC(=O)c4cccc(Cl)c4)c(Cl)c(NC(=O)c4cccc(Cl)c4)c1c23,9.56% (active)
12,O=C(O)COc1ccc2c(=O)c3sc4c(=O)c5ccccc5c(=O)c4c3c(=O)c2c1,-45.7% (active)
13,O=C(Nc1nc(-c2ccccc2)cs1)c1cc(-c2ccc(Br)cc2)nc2ccccc12,63%
14,Cc1cc(Nc2nc(SCc3ccc(C(=O)Nc4ccc(F)cc4N)cc3)nn3cccc23)n[nH]1,8.82% (active)
15,O=C1NCc2ccc3c(-c4cccc(Cl)c4)c[nH]c3c21,-15.8% (active)
16,O=C(CN1N=C(c2ccc(F)cc2)CCC1=O)Nc1nccs1,98.1%
17,O=C1Nc2ccc(Cl)cc2/C1=N/c1nc(-c2ccc(F)cc2)cs1,48.6%
18,OCCNc1nc(NCCO)nc(Nc2ccc(C3=NN(c4cc(Cl)cc(Cl)c4)C(c4ccc(Cl)cc4)C3)cc2)n1 (centres undefined),-45.2% (active)

# System: UACC-257 melanoma
# Test: as above
# Details: 10 µM unless noted
row,Compound,growth
1,COc1ccc2nc(-c3ccc(Cl)cc3)cc(-c3nnc(SCC(=O)Nc4ccc(/C(C)=N\O)cc4)o3)c2c1,44.4%
2,C/C(=C\c1cnc(C)s1)[C@@H]1C[C@@H]2O[C@@H]2CCC[C@H](C)[C@H](O)[C@@H](C)C(=O)C(C)(C)[C@@H](O)CC(=O)O1,76.1%
3,O=C(/C(=C\c1c(-c2ccccc2)[nH]c2ccccc12)S(=O)(=O)c1ccccc1)c1ccccc1,32.3%
4,O=c1[nH]c(-c2cccc(F)c2)cc2cc(F)ccc12,55.3%
5,O=C1CS/C(=N/c2nnc(-c3ccc(O)cc3)s2)N1,100%
6,C[C@H](Oc1cc(-c2cnn(C3CCNCC3)c2)cnc1N)c1c(Cl)ccc(F)c1Cl,-45% (active)
7,COCCOCCOCc1n(Cc2ccc3ccccc3n2)c2ccccc2[n+]1Cc1ccc2ccccc2n1,-5.39% (active)
8,CCOC(=O)c1cnn(-c2nc(-c3ccc(F)cc3)c(C#N)c(N3CCOCC3)n2)c1N,106%
9,CC(=O)c1c(OCC#N)ccc2c(C)cc(=O)oc12,133%
10,CN(CCC#N)C(=O)Nc1ccccc1,94.1%
11,C#Cc1ccccc1NC(=O)c1sc2nc3c(cc2c1N)CCCCC3,110%
12,COCCOC(=O)COc1ccc(OC)cc1,96.3%
13,C#C[C@@]1(O)[C@@H](CO)O[C@@H](n2cnc3c(-c4ccccc4)ncnc32)[C@@H]1O,117%
14,COc1cc(NCC(=O)Nc2cc(Nc3ccc(C)cc3)ncn2)c(Cl)c(OC)c1Cl,89%
15,COc1ccc2oc(=O)cc(-c3c(C#N)c(N)n4nc(N)c(C#N)c4c3C#N)c2c1,107%
16,O=C1NC(SCc2ccc(F)cc2)=N/C1=C/c1cccc(OCc2ccc(Cl)cc2)c1,95.8%
17,COc1ccc(Nc2nc(SCC(C)C)nc(-c3ccc(F)cc3)c2C#N)cc1,73%
18,COC(=O)/C=C1\SC(=Nc2ccc(F)cc2)N(CCc2c[nH]c3ccccc23)C1=O,72.4%
19,Nc1c(C(=O)Nc2ccccc2)sc2nc3c(cc12)CN(C(=O)OCc1ccccc1)CC3,59.6%

row,Compound,growth
1,COc1ccc(C2=NN(c3ccc(S(N)(=O)=O)cc3)C(c3ccc(Cl)cc3)C2)c(O)c1 (centres undefined),57.3%
2,COc1ccc(C(C)c2cc(OC)c(OC)c(OC)c2)cc1 (centres undefined),53%
3,COc1ccc(-n2nc(C(=O)NCC(=O)O)nc2-c2ccccc2)cc1,97.1%
4,CCOC(=O)C1=C(C)n2nc(CC#N)c(C#N)c2NC1c1ccc(Cl)cc1 (centres undefined),114%
5,Nc1c(C(=O)Nc2ccccn2)sc2nc3c(cc12)CCCC3,67.8%
6,CCN1CCC[C@H]1c1cc(O)c2c(c1OC)C[C@H]1C[C@H]3[C@H](N)C(=O)C(C(N)=O)=C(O)[C@@]3(O)C(=O)C1=C2O,-14.1% (active)
7,Cc1cc(O)cc(O)c1N=NC1=NCCS1,101%
8,COC(=O)c1cncc(C(=O)Nc2ccc(-n3cnc4ccccc43)cc2)c1,104%
9,CNc1cccc2c1C(=O)c1cccc(N)c1C2=O,80.5%
10,O=S(=O)(Nc1nccs1)c1ccc(Nc2nc(-c3ccncc3)cs2)cc1,109%
11,CN1C(=O)c2cc(Cl)nc3c(NC(=O)c4cccc(Cl)c4)c(Cl)c(NC(=O)c4cccc(Cl)c4)c1c23,-49.3% (active)
12,O=C(O)COc1ccc2c(=O)c3sc4c(=O)c5ccccc5c(=O)c4c3c(=O)c2c1,-3.61% (active)
13,O=C(Nc1nc(-c2ccccc2)cs1)c1cc(-c2ccc(Br)cc2)nc2ccccc12,56%
14,Cc1cc(Nc2nc(SCc3ccc(C(=O)Nc4ccc(F)cc4N)cc3)nn3cccc23)n[nH]1,67.6%
15,O=C1NCc2ccc3c(-c4cccc(Cl)c4)c[nH]c3c21,35.6%
16,O=C(CN1N=C(c2ccc(F)cc2)CCC1=O)Nc1nccs1,92.8%
17,O=C1Nc2ccc(Cl)cc2/C1=N/c1nc(-c2ccc(F)cc2)cs1,36.5%
18,OCCNc1nc(NCCO)nc(Nc2ccc(C3=NN(c4cc(Cl)cc(Cl)c4)C(c4ccc(Cl)cc4)C3)cc2)n1 (centres undefined),48.4%
